Compound activity (PubChem)
HPGD block: HPGD (human) dehydrogenase inhibition; 4.3% of 150,000 active; Potency, µM, inactives show top-dose activity change, negative = inhibition, hits mostly inhibitors; AID 894; purified HPGD, NADH fluorescence kinetic, PGE2 substrate; active = well fitted inhibition curve with a large enough effect, not every such curve was filed as active; inconclusive = small, poorly fitted or top-dose-only effect, or another doubt; inactive = no such curve, though single readings can be large or run the other way; also: potency is read from the fitted curve at half-maximal effect; % is scaled to controls: 0 for no effect and ±100 for the full control effect
Target sequence (P15428 whole entry, looked up): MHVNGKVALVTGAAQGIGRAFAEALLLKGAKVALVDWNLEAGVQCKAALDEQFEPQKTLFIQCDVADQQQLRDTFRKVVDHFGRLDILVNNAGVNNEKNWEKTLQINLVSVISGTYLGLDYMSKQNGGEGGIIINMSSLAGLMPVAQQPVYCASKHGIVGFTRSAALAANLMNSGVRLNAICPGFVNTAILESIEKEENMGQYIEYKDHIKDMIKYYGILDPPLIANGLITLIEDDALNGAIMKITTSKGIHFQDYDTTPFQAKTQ
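NADH formation kinetics: reaction with 30 uM PGE2 and 1 mM NAD+ (final), 20 nM enzyme, Tris-HCl pH 8 with Tween 20, after 15 min compound preincubation at room temperature. Fluorescence change, last versus first of five reads.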
ALDH1A1 block: blocks purified human ALDH1A1 activity | Potency, µM (titrated, usually from 75.3 µM), without a hit: at the top dose activity, negative = inhibition, hits mostly inhibitors | 7.3% of 220,000 active | AID 1030 | Purified ALDH1A1, NADH fluorescence, propionaldehyde substrate; active = well fitted inhibition curve with a large enough effect, not every such curve was filed as active; inconclusive = small, poorly fitted or top-dose-only effect, or another doubt; inactive = no such curve, though single readings can be large or run the other way;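 also: potency is read from the fitted curve at half-maximal effect; plate controls were no enzyme wells and a reference inhibitor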
IMPase inh: cell-permeable inhibitors of inositol monophosphatase (IMPase) | P97697 | CHO-M1 cells, IP1 accumulation, HTRF TR-FRET ratio | inhibition (IP1 accumulation), % at 46.1 µM | 120,000 tested, under 10 active | AID 901; active = well fitted curve in the direction sought with a large enough effect in the signal ratio, not every such curve was filed as active; inconclusive = small, poorly fitted or top-dose-only effect, or a change in a side signal; inactive = no such curve, though single readings can be large or run the other way; the % refers to the signal ratio;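 also: cells stimulated with carbachol in lithium chloride buffer; plate controls were DMSO basal wells for no effect and reference inhibitor wells for full effect; higher means more IMPase inhibition seen as more IP1 and lower FRET ratio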
Target sequence (P97697 whole entry, looked up): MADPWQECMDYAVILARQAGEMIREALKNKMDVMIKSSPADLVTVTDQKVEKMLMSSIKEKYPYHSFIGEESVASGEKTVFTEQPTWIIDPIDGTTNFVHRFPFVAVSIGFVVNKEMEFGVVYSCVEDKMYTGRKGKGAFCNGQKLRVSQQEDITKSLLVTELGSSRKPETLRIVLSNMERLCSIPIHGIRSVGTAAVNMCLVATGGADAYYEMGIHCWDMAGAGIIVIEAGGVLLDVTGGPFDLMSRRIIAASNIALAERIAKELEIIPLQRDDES
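Elevated IP1 in lysates lowers TR-FRET signal (665/620 ratio and 620 channel reported). Cells were CHO-M1, given carbachol (50 uM as added) plus 50mM LiCl, pH 7.4, 30 min, 37C; compounds titrated up to 46 uM; AC50 by Hill equation.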
HTT aggregate: reduces HttQ103-GFP aggregates in PC12 cells | PC12 HttQ103-GFP aggregates, Acumen cytometry, 40 h | 1.1% of 220,000 active | Potency, µM (series often up to 46.1 µM), inactives show at the top dose activity change, negative = inhibition, usual class: inhibitors; also: potency is read from the fitted curve at half-maximal effect; % is scaled to controls: 0 for no effect and ±100 for the full control effect; nearly all actives have a fitted effect of over 60% in size
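Read-out: GFP aggregate count by laser scanning cytometer (488 nm excitation, 500-530 nm emission, 1–25 µm objects >6 SD above background). Cells: PC12, inducible HTTex1-Q103-GFP, 100 nM tebufenozide; compounds titrated.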
HTT cytoprotect: protects HTT-Q103 PC12 cells, measured by ATP | PC12 HTT-Q103 induced, cytoprotection, ATP luminescence, 40 h | Potency, µM (titrated, usually from 56.4 µM), inactives show cytoprotection (ATP increase), usual class: activators | 0.14% of 230,000 active; also: potency is read from the fitted curve at half-maximal effect; % of control where 0% means no effect; nearly all actives have a fitted effect of over 45% in size
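Rat PC12, Q103 Htt exon1-GFP fusion, ecdysone promoter; tebufenozide inducer 100 nM final; compound titration; qHTS, 1500 cells/well; ATPlite luminescent read.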
IMPase Li cell: cell-permeable IMPase inhibitors with lithium potentiation; CHO-M1 cells, IP1 TR-FRET (IP-One), carbachol + lithium; Potency, µM (doses to about 59.4 µM), for the others: at the highest dose activity, negative = IMPase inhibition, most hits filed as inhibitors; 0.35% of 210,000 active; AID 1457;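 also: IP1 builds up when IMPase is blocked and the TR-FRET signal falls; potency is read from the fitted curve at half-maximal effect; plate controls were basal vehicle for no effect and high inhibitor control for full effect; nearly all actives have a fitted effect of over 50% in size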
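Steps: plate 2000 CHO-M1 cells per well and culture 16–30 h; add compound and lithium; incubate 30 min, 37C; add d2-IP1 tracer and Eu cryptate anti-IP1 antibody in lysis buffer; read after 10 min at room temperature.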
An asterisk follows results filed as active; ? = inconclusive; . = no result shown; ! = repeats disagree; [ ] = dose if it differs, or a comment. Sampled rows, rich in hits. Any-hit rate of the full collection: about 9.4%. Unless noted, calls follow the shape of the dose curve; as a rule, active = well fitted curve in the direction sought with a large enough effect; inconclusive = small, poorly fitted or top-dose-only effect, or another doubt; inactive = no such curve, though single readings can be large; an effect the other way counts as inactive or inconclusive.

SMILES	HPGD block	ALDH1A1 block	IMPase inh	HTT aggregate	HTT cytoprotect	IMPase Li cell
CCOc1ccc(S(=O)(=O)NCCC(=O)OCN2C(=O)c3ccccc3C2=O)cc1	-1.9%	?	1.7	14.4%	-26.9%[10 µM]	9.5%[38.3 µM]
CC1Cn2c(CCc3ccccc3)nnc2S1 (stereo not drawn)	28.2µM*	?	0.9	-21.4%	9.3%	21.5%[38.3 µM]
CC1CCc2nc(NC(=O)CN3CCN(Cc4ccc5c(c4)OCO5)CC3)sc2C1 (stereo not drawn)	-17.9%	14.1µM*	11.7	-20.5%	-20.5%[0.074 µM]	-2.6%[38.3 µM]
CCN(CC)c1ccc(-n2c(C)cc(C=O)c2C)cc1	2.1%	10µM*	-3.3	-1.8%	16.1%[10 µM]	22.9%[38.3 µM]
O=C(Nc1ccc(Nc2ccccc2)cc1)C1CC1	-14.7%	-6.5%	0.4	-2.0%	-8.1%[10 µM]	14.7%[38.3 µM]
CCN1C(=O)[C@H]2[C@H]3[C@H](O)[C@H](O)C/C(=N/OC[C@@H](C)[C@H](OCc4ccccc4)C(C)C)[C@@H]3CC[C@@H]2C1=O	.	-1.0%[13.5 µM]	.	.	-5.0%[10 µM]	.
COCCCNC(=S)Nc1ccc(N2CCCCC2)cc1	.	-11.9%	.	14.5%	-10.3%[10 µM]	0.3%
Cc1cc(C(=O)COc2ccccc2[N+](=O)[O-])c(C)n1C1CC1	.	31.6µM*	.	-10.8%	-35.1%	24.8%
CCSC1=C(C#N)C(c2ccccc2Cl)C(C(=O)c2cccs2)C(O)(C(F)(F)F)N1 (stereo not drawn)	-13.9%	11.2µM*	-5.3[1.84 µM]	-21.2%	6.8%[10 µM]	44.6%[38.3 µM]
C[N+](C)(C)CCN(Cc1cccs1)c1ccccn1	-13.8%	3.9%[13.5 µM]	.	.	11.5%[10 µM]	1.3%
CC1Cc2ccccc2N1C(=O)c1ccc(N2CCCC2)c([N+](=O)[O-])c1 (stereo not drawn)	-20.4%	12.6µM*	-8.8	-3.4%	16.0%[1.9 µM]	15.7%
CCCCOC(=O)c1cc(C)nc2ccc(Br)cc12	-5.0%	-2.1%	1.3	-14.6%	16.5%	-22.2%[38.3 µM]
COc1ccc(CNC(=O)CN2CCN(S(=O)(=O)c3cccs3)CC2)cc1OC	.	11.2µM*	.	18.1%	.	8.6%
Nc1ncc([N+](=O)[O-])cc1Br	.	.	.	3.3%[9.22 µM]	7.6%[10 µM]	.
CC(C)CN1C(=O)c2ccc(C(=O)Nc3ccccn3)cc2C1=O	-8.5%	1.12µM*	-1.9	-1.1%	13.8%	-8.7%[38.3 µM]
Nc1nc(-c2ccccc2)c(-c2ccccc2)s1	-29.4%	?	2.7	6.7%	?	-11.0%[38.3 µM]
O=C(O)C(Cc1cc(I)c(O)c(I)c1)c1ccccc1 (stereo not drawn)	.	.	.	20.2%	?	.
COc1cccc(/C=N/NC(=O)CN2CC(c3ccccc3)CC2=O)c1O (stereo not drawn)	-14.1%	-2.2%	.	3.55µM*	.	-5.0%
O=C(c1cnccn1)N1CCC2(CC1)CN(c1ccncc1)C2	-9.7%	-1.8%	.	.	?	-7.9%
CCOC(=O)c1c(C)oc2c1c(CN1CCN(CCO)CC1)c(O)c1ccccc12	.	0.355µM*	.	17.0%	-26.1%	-7.9%
CCc1ccccc1NC(c1nnc(-c2cccc(F)c2)o1)c1ccc(F)cc1Cl (stereo not drawn)	.	.	-2.7	.	.	.
O=C1CSc2nc3ccccc3n21	?	?	-1.7	3.3%	-1.0%	-6.9%[38.3 µM]
Cc1ccc(N2NC(=O)/C(=C/c3ccc(-c4ccc(Cl)c(C(=O)O)c4)o3)C2=O)cc1	.	8.91µM*	.	21.4%	.	8.6%
COc1cc(NS(=O)(=O)c2ccc(NC(C)=O)cc2)nc(OC)n1	1.9%	?	-0.2	?	9.6%	0.3%[38.3 µM]
CC(/C=N/n1c(-c2cccnc2)n[nH]c1=S)=C\c1ccco1	.	.	.	5.3%[9.22 µM]	44.9%[10 µM]	.
SMILES	HPGD block	ALDH1A1 block	IMPase inh	HTT aggregate	HTT cytoprotect	IMPase Li cell
Cn1c(=O)n(C)c2cc([N+](=O)[O-])c(N3CCN(S(=O)(=O)c4ccc(C(C)(C)C)cc4)CC3)cc21	-11.2%	-7.0%	1.4	12.6µM*	16.1%[10 µM]	17.0%[38.3 µM]
COc1cc(C2=NOC(C(=O)NCc3ccc(F)cc3)C2)cc(OC)c1OC (stereo not drawn)	-22.7%	31.6µM*	1.3	7.7%	-78.1%[10 µM]	-14.8%[38.3 µM]
O=C(NNC(=S)NCc1ccco1)c1ccc(Cl)s1	0.1%	-11.7%	-4.3	?	3.7%	6.8%[38.3 µM]
COCC1C2CC[C@H]3C(OCc4ccc(F)cc4C(F)(F)F)OC[C@]4(C)[C@H]3C2=C(CN4C(=O)OC(C)(C)C)[C@H](C)C1COC (stereo partly drawn)	-10.5%	-4.4%	.	.	2.4%	-1.9%
CCOC(=O)CC(NC(=O)c1cc2cccc(OC)c2oc1=O)c1cccc([N+](=O)[O-])c1 (stereo not drawn)	?	22.4µM*	4.6	23.5%	4.6%[10 µM]	1.7%
CCOc1ccc(Br)cc1S(=O)(=O)Nc1ccc(C(=O)Nc2ccccc2OC)cc1	-28.6%	15.8µM*	.	13.7%	1.4%[0.074 µM]	0.1%
Nc1nc(-c2ccccc2)c(N=Nc2ccc(Cl)cc2)s1	?	28.2µM*	.	-7.8%	-4.6%[10 µM]	-1.4%
CCCn1c(-c2ccc(F)cc2)nc2c(NCCN3CCCC3)nc(C)nc21	?	?	.	.	-14.2%	2.0%
CCN(CC)S(=O)(=O)c1ccc(N/N=C/c2cc(OC)c(OC)cc2OC)nc1	?	?	.	9.5%	.	2.0%
COC(=O)CSc1ncnc2c1sc1nc3c(cc12)COC(C)(C)C3	.	1.41µM*	.	12.5%	-53.4%[10 µM]	6.4%
CCOC(=O)c1oc2ccccc2c1CN1CCN(c2ccccc2)CC1	-3.7%	-15.7%	6.6	?	16.5%	42.5%[38.3 µM]
CCCCCCCCNc1nc(Cl)nc(NCc2ccco2)n1	-5.0%	8.2%	.	-21.9%	0.5%[10 µM]	-1.6%
Fc1ccc([C@@H]2Nc3ccccc3[C@@H]3C=CC[C@@H]32)cc1	.	.	4.6	.	.	.
CCn1cnc2c1c(=O)n(Cc1nnc3n1-c1ccccc1SC3)c(=O)n2Cc1ccccc1	-9.1%	-1.9%	20.1	7.3%	3.2%	54.6%[38.3 µM]
CC(C)NC(=O)c1onc(CSc2cccc3ccccc23)c1C(=O)O	22.4µM*	?	-1.9	-26.1%	-7.1%	-4.1%[38.3 µM]
CCOc1ccccc1Nc1nc(-c2sc(NC(=O)c3ccc([N+](=O)[O-])cc3)nc2C)cs1	-2.9%	0.794µM*	-1.6	-2.3%	-87.7%	11.4%[38.3 µM]
CCOC1=NC(C(=O)O)c2ccccc2/C(=C(/C)Cl)N1 (stereo not drawn)	-2.2%	3.98µM*	-12.8	-8.7%	-20.2%	-24.9%[38.3 µM]
CCOC(=O)c1c(NC(=O)OC)sc2c1CCC2	-4.4%	-13.5%	5.9	-10.4%	0.2%	10.0%[38.3 µM]
CCCn1cc(SCC(=O)NCC2CCCO2)c2ccccc21 (stereo not drawn)	?	?	0.3	-4.3%	-4.6%[10 µM]	27.8%[38.3 µM]
Nc1ccc(N=Nc2ccccc2)c(N)c1	-12.4%	?	.	.	-129.2%	16.9%
